# Test results published in PubChem BioAssay (NCI).
# Compounds without any hit were thinned out: in the full panel of roughly 79,000, 15% have a hit. Values without a mark were called inactive. Activity calls are given as the source filed them. Cut-off read from the data, not from the text of the source: active = growth inhibition above about 70%; inactive = the rest.
# Experiments:
# [1] = NCI Yeast Anticancer Drug Screen. Data for the rad50 strain (AID 155);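 note: 0% = growth of vehicle-only cultures of the same strain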; details: S. cerevisiae rad50 strain growth inhibition, hits give high values
# How it was run: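 Relative growth inhibition (compound vs vehicle) was measured in yeast with a defined repair-gene alteration.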
# [2] = NCI Yeast Anticancer Drug Screen. Data for the mec2-1 strain (AID 157); details: S. cerevisiae mec2-1 strain, hits give high values
# How it was run: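 Yeast mec2-1 mutant treated with compound. Readout: growth inhibition vs vehicle controls.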
# [3] = NCI Yeast Anticancer Drug Screen. Data for the sgs1 mgt1 strain (AID 161);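 note: 0% = growth of cultures given vehicle only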; details: S. cerevisiae sgs1 mgt1 strain, hits give high values
# How it was run: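 Genetically altered yeast, compound exposure, growth inhibition relative to vehicle.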
# [4] = NCI Yeast Anticancer Drug Screen. Data for the cln2 rad14 strain (AID 165);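 note: 0% = growth equal to vehicle treated cultures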; details: S. cerevisiae cln2 rad14 strain, hits give high values
# How it was run: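 cln2 rad14 yeast strain; compound exposure; growth inhibition read vs vehicle controls.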
# [5] = NCI Yeast Anticancer Drug Screen. Data for the bub3 strain (AID 167); details: S. cerevisiae bub3 mutant strain, hits give high values
# How it was run: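 Screening used yeast with an engineered genetic alteration affecting cell cycle control. Compound-exposed cultures were compared with vehicle cultures, and reduced growth was taken as inhibition.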
# [6] = NCI Yeast Anticancer Drug Screen. Data for the mlh1 rad18 strain (AID 175); details: S. cerevisiae mlh1 rad18 strain growth inhibition, hits give high values
# How it was run: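 Yeast w/ defined DNA-repair lesions; compound exposure; growth vs vehicle controls → % inhibition.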
# [7] = at 5.0 µM (retest, dose inferred, filed as 0.5)
# [8] = at 50.0 µM (retest, dose inferred, filed as 5.0)
SMILES,"growth inhibition [1, 7]","growth inhibition [1, 8]",growth inhibition ([1]; at 50.0 µM),"growth inhibition [2, 7] [%]","growth inhibition [2, 8]",growth inhibition ([2]; at 50.0 µM),"growth inhibition [3, 7]","growth inhibition [3, 8]",growth inhibition ([3]; at 50.0 µM),"growth inhibition [4, 7]","growth inhibition [4, 8]",growth inhibition ([4]; at 50.0 µM),"growth inhibition [5, 7]","growth inhibition [5, 8]",growth inhibition ([5]; at 50.0 µM),"growth inhibition [6, 7]","growth inhibition [6, 8]",growth inhibition ([6]; at 50.0 µM)
COC(=O)c1nc(=S)[nH]c(C(=O)OC)c1C(=O)c1c(C)[nH]c2ccccc12,-7%,-2%,-25%,-3,7%,-5.5%,2%,1%,-5.15%,1%,-4%,30.7%,-6%,-7%,-2.3%,-7%,-2%,62.2%
COc1ccc(N=N/N=c2\sc3cc(Cl)ccc3n2C)cc1,29%,57%,36.9%,18,43%,6.15%,21%,42%,-30.4%,28%,56%,30.4%,21%,62%,5%,28%,63%,38.2%
Cc1cc(Cc2cccc(Cl)c2)ccc1O,-8%,99% (active),99.5% (active),-34,99% (active),99.7% (active),-2%,99% (active),99.3% (active),-21%,99% (active),99.4% (active),-20%,99% (active),99.6% (active),-8%,99% (active),99.5% (active)
CCCCN(CCCC)CC(O)c1ccc(CCc2ccccc2)cc1 (configuration not stated),-6%,91% (active),99.2% (active),22,92% (active),98.7% (active),13%,99% (active),99.5% (active),-7%,88% (active),98.7% (active),-4%,92% (active),76.2% (active),28%,97% (active),99.3% (active)
CC1C(CCC(=O)O)OC2CC3C4CCC5CC(O)CCC5(C)C4CCC3(C)C21 (configuration not stated),4%,56%,82.3% (active),7,96% (active),90% (active),22%,89% (active),95.5% (active),8%,90% (active),93.7% (active),4%,66%,86.4% (active),16%,91% (active),85.3% (active)
O=[N+]([O-])c1ccc(/C(=C\c2ccccc2)Cn2ccnc2)cc1,88% (active),94% (active),71.5% (active),59,85% (active),77% (active),84% (active),92% (active),71.3% (active),89% (active),91% (active),64.8%,78% (active),94% (active),81.8% (active),80% (active),92% (active),75.5% (active)
ClCC1CSC2(CCCCC2)O1 (configuration not stated),16%,3%,21.5%,10,-16%,20.9%,7%,-8%,27.1%,15%,32%,13.7%,-13%,-9%,31.6%,-17%,-23%,27.5%
CNC1=C2NC(=O)/C(C)=C\C=C\C(C)C(O)C(C)C(O)C(C)C(OC(C)=O)C(C)C(OC)/C=C/OC3(C)Oc4c(C)c(O)c(c(c4C3=O)C1=O)C2=O (configuration not stated),-6%,56%,52.3%,-2,61%,52.8%,1%,55%,45.7%,-4%,59%,49%,-2%,58%,52%,-4%,64%,56.5%
CC(C)S(=O)(=O)ON1C(=O)c2ccc(N(C)C)cc2C1=O,14%,35%,91.7% (active),14,33%,81.8% (active),16%,34%,61.3%,24%,42%,95.4% (active),17%,48%,73.4% (active),16%,40%,97.5% (active)
